# Measurements taken from PubChem BioAssay (Tox21).
# Values joined by “and” are separate entries in the source; they are usually repeats but may differ in a detail not shown here. Equal values may be shown once. Unmarked numbers belong to inactive results. Records with an inconclusive call do not appear. A call without a number means that no potency is given here. Active and inactive are the calls of the source. Unless noted, calls come from the whole dose curve; as a rule, active = well fitted curve in the direction sought with a large enough effect in the repeat runs; inconclusive = weak or mixed curves; inactive = no such curve, though single readings can be large; an effect the other way counts as inactive or inconclusive.
# Key:
# [1] = A CellTox Green Cytotoxicity Assay to monitor cytotoxicity in HEK293 cells - 32 hour (AID 1224881); conditions: CellTox Green fluorescence; series mostly up to 76.8 µM; note: nearly all actives have a fitted effect of over 40% in size; note: potency is the fitted concentration of half-maximal effect
# Outline: (§1)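 Fluorescence from a DNA-binding dye excluded by viable cells was measured repeatedly in the same HEK293 wells (600 cells/well) during continuous compound exposure at 37 C. Each assay gives one read point: 0, 8, 16, 24, 32 or 40 h.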
# [2] = A CellTox Green Cytotoxicity Assay to monitor cytotoxicity in HepG2 cells - 0 hour (AID 1224882); conditions: CellTox Green fluorescence; series mostly up to 76.8 µM; note: nearly all actives have a fitted effect of over 35% in size
# Outline: (§2)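 Real-time cytotoxicity: fluorescence of a cell-impermeant cyanine dye binding DNA of dead HepG2 cells, measured repeatedly (0–40 h) during compound exposure at 37 C. Cells seeded 600/well with reagent, dosed after 5 h.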
# [3] = A CellTox Green Cytotoxicity Assay to monitor cytotoxicity in HepG2 cells - 32 hour (AID 1224883); conditions: CellTox Green fluorescence; series mostly up to 76.8 µM; note: nearly all actives have a fitted effect of over 50% in size; note: potency is the fitted concentration of half-maximal effect
# Outline: as §2
# [4] = A CellTox Green Cytotoxicity Assay to monitor cytotoxicity in HEK293 cells - 8 hour (AID 1224884); conditions: CellTox Green fluorescence; series mostly up to 76.8 µM; note: nearly all actives have a fitted effect of over 35% in size; note: potency is the fitted concentration of half-maximal effect
# Outline: as §1
# [5] = qHTS RealTime-Glo MT Cell Viability Assay in HepG2 cells - 16 hour (AID 1224885); conditions: RealTime-Glo luminescence; series mostly up to 76.8 µM; note: nearly all actives have a fitted effect of over 50% in size; note: potency is the fitted concentration of half-maximal effect
# Outline: (§3)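 qHTS, HepG2, 600 cells/well, RealTime-Glo (NanoLuc + prosubstrate) added with cells; 5 h preincubation; DMSO compound addition; 37 C; luminescence at 0/8/16/24/32/40 h.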
# [6] = qHTS RealTime-Glo MT Cell Viability Assay in HEK293 cells - 8 hour (AID 1224887); conditions: RealTime-Glo luminescence; series mostly up to 76.8 µM; note: nearly all actives have a fitted effect of over 50% in size; note: potency is the fitted concentration of half-maximal effect
# Outline: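 Luminescence, which tracks viable cell number through reduction of the prosubstrate to a NanoLuc substrate, was read over continuous 37 C culture. Cells (600/well) were premixed with reagent and rested 5 h before 23 nL of compound in DMSO was pinned.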
# [7] = A CellTox Green Cytotoxicity Assay to monitor cytotoxicity in HEK293 cells - 16 hour (AID 1224888); conditions: CellTox Green fluorescence; series mostly up to 76.8 µM; note: nearly all actives have a fitted effect of over 35% in size; note: potency is the fitted concentration of half-maximal effect
# Outline: as §1
# [8] = qHTS RealTime-Glo MT Cell Viability Assay in HepG2 cells - 0 hour (AID 1224889); conditions: RealTime-Glo luminescence; series mostly up to 76.8 µM; note: nearly all actives have a fitted effect of over 50% in size
# Outline: as §3
# [9] = A CellTox Green Cytotoxicity Assay to monitor cytotoxicity in HepG2 cells - 8 hour (AID 1224890); conditions: CellTox Green fluorescence; series mostly up to 76.8 µM; note: nearly all actives have a fitted effect of over 45% in size; note: potency is the fitted concentration of half-maximal effect
# Outline: as §2
# [10] = qHTS assay to identify small molecule antagonists of the estrogen receptor alpha (ER-alpha) signaling pathway using the BG1 cell line in the presence of 0.1 nM 17-beta-estradiol - cell viability counter screen (AID 1259241); conditions: VM7Luc4E2 (BG1) viability, CellTiter-Fluor protease, 22 h, 0.1 nM estradiol agonist added; series mostly up to 92.4 µM; note: nearly all actives have a fitted effect of over 40% in size; note: potency is the fitted concentration of half-maximal effect
# Outline: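 Measures cytotoxicity alongside the ER-alpha antagonist readout: VM7Luc4E2 cells, charcoal-stripped serum, 0.1 nM 17beta-estradiol final, 22 hr compound incubation at 37C, CellTiter-Fluor fluorescence.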
# [11] = qHTS assay to identify small molecule antagonists of the androgen receptor (AR) signaling pathway using the MDA cell line in the presence of 0.5 nM R1881 - cell viability counter screen (AID 1259242); conditions: MDA-kb2 viability, CellTiter-Fluor protease fluorescence, 16 h; series mostly up to 92.4 µM; note: nearly all actives have a fitted effect of over 45% in size; note: potency is the fitted concentration of half-maximal effect
# Outline: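 Live-cell protease activity was measured by CellTiter-Fluor fluorescence after 30 min. Before that, MDA-kb2 MMTV-luciferase cells had 16 hr at 37C without CO2, exposed to test compounds and 0.5 nM R1881 final.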
# [12] = qHTS assay to identify small molecule HDAC inhibitors - cell viability counter screen (AID 1259365); conditions: HCT-116 viability, CellTiter-Glo ATP luminescence, 2 h; series mostly up to 92.4 µM; note: nearly all actives have a fitted effect of over 50% in size; note: potency is the fitted concentration of half-maximal effect
# Outline: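 Following a 2hr exposure of overnight-plated wild-type HCT-116 cells to DMSO-delivered compounds, CellTiter-Glo was added and luminescence recorded after 30min at room temperature.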
# [13] = qHTS assay to identify small molecule agonists of the sonic hedgehog signaling (Shh) pathway - cell viability counter screen (AID 1259366); conditions: NIH/3T3 Gli1-Luc viability, CellTiter-Fluor, 24 h; series mostly up to 92.4 µM; note: nearly all actives have a fitted effect of over 50% in size; note: potency is the fitted concentration of half-maximal effect
# Outline: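 After a 4hr attachment at 37C, NIH/3T3 cells bearing an integrated Gli1-driven luciferase reporter were dosed with compounds. Treatment lasted 24hr, with the final hour including CellTiter-Fluor for a fluorescence viability measurement.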
# [14] = qHTS assay to identify small molecule antagonists of the sonic hedgehog signaling (Shh) pathway - cell viability counter screen (AID 1259367); conditions: NIH/3T3 Gli1-Luc viability, CellTiter-Fluor, 24 h; series mostly up to 92.4 µM; note: nearly all actives have a fitted effect of over 55% in size; note: potency is the fitted concentration of half-maximal effect
# Outline: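 Cytotoxicity was assessed in parallel with Shh reporter activity by measuring live-cell protease fluorescence (CellTiter-Fluor) in NIH/3T3 cells stably carrying Gli1-Luc, treated with compound under conditioned medium stimulation for 23 hr plus 1 hr reagent incubation.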
# [15] = qHTS assay to identify small molecule agonists of the sonic hedgehog signaling (Shh) pathway (AID 1259368; calls by dose curve;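 note: NIH/3T3-derived 3T3Gli1-Luc cells carrying a stable Gli1-driven firefly luciferase reporter; nearly all actives have a fitted effect of over 15% in size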); conditions: NIH/3T3 Gli1-Luc reporter, luciferase, 24 h; series mostly up to 92.4 µM
# Outline: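 Luminescence was read after 30 min at room temperature with luciferase reagent. Before that, 3T3Gli1-Luc cells (NIH/3T3 clone, stable Gli1-Luc reporter; 2,000/well) were exposed to compounds for 24 hr at 37C, 5% CO2, compounds being added 4 hr post-plating.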
# [16] = qHTS RealTime-Glo MT Cell Viability Assay in HEK293 cells - 24 hour (AID 1224886); conditions: RealTime-Glo luminescence; series mostly up to 76.8 µM; note: nearly all actives have a fitted effect of over 50% in size; note: potency is the fitted concentration of half-maximal effect
# Outline: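 Assay medium contained NanoLuc luciferase plus cell-permeant prosubstrate, added with HEK293 cells at 600 cells/well. After 5 h at 37 C/5% CO2 compounds were added; plates stayed at 37 C for 40 h with serial luminescence reads.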
# [17] = qHTS assay to identify small molecule phospholipidosis (PLD) inducers (AID 1259344; active = well fitted curve in the direction sought with a large enough effect; an effect the other way counts as inactive or inconclusive); conditions: HepG2 phospholipidosis, LipidTOX Red imaging, 24 h; series mostly up to 38.3 µM
# Outline: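 Cells (HepG2, 900 per well) attach for 4 h, receive LipidTOX Red and compound together, incubate 24 h at 37 C, are fixed 30 min with paraformaldehyde/Hoechst, then imaged at one site per well.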
# [18] = molecular target: Estrogen receptor (Homo sapiens) (UniProt P03372); assay: qHTS assay to identify small molecule antagonists of the estrogen receptor alpha (ER-alpha) signaling pathway using the BG1 cell line in the presence of 0.1 nM 17-beta-estradiol (AID 1259244); conditions: VM7Luc4E2 (BG1) ERE-luciferase, antagonist mode, 0.1 nM E2, 22 h; series mostly up to 92.4 µM; note: nearly all actives have a fitted effect of over 50% in size; note: potency is the fitted concentration of half-maximal effect
# Estrogen receptor (Homo sapiens), sequence (P03372 whole entry, looked up): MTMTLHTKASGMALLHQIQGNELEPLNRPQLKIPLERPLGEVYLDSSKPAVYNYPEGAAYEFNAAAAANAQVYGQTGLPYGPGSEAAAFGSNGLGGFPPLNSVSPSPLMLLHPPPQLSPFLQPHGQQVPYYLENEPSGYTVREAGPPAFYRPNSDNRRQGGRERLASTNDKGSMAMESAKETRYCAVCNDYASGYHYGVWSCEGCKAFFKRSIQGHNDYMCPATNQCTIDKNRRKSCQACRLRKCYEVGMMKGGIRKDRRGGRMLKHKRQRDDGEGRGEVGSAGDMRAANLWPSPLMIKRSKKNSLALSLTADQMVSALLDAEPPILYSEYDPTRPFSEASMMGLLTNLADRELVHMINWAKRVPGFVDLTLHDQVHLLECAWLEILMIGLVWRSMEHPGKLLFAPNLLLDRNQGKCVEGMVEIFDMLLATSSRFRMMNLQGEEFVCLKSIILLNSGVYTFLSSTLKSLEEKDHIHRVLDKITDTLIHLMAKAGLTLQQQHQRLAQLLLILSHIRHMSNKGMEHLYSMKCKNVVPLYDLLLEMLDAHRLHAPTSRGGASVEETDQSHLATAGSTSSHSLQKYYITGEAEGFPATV
# Outline: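 Luciferase luminescence (ONE-Glo, 30 min at room temperature) was read after 22 hr at 37C exposure to compounds plus 17beta-estradiol at 0.1 nM final. Cells were VM7Luc4E2 with endogenous ER-alpha and an ERE-driven luciferase, pre-cultured 5 days in hormone-depleted medium.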
# [19] = qHTS assay to identify small molecule HDAC inhibitors (AID 1259364); conditions: HCT-116 HDAC-Glo I/II luminescence, 2 h; series mostly up to 92.4 µM; note: top concentration of the series differs between compounds; nearly all actives have a fitted effect of over 45% in size
# Outline: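 Luminescence read after 30 min room-temperature HDAC-Glo incubation measures cellular class I/II HDAC activity. Compounds were applied for 2 hr at 37 C to HCT-116 wild-type cells seeded the day before.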
SMILES,Potency [1],Potency [2],Potency [3],Potency [4],Potency [5],Potency [6],Potency [7],Potency [8],Potency [9],Potency [10],Potency [11],Potency [12],Potency [13],Potency [14],Potency [15],Potency [16],outcome [17],Potency [18],Potency [19],PLD induction [17]
O=C(NC(=O)c1ccccc1Cl)Nc1ccc(OC(F)(F)F)cc1,inactive,inactive,inactive,inactive,inactive,inactive,inactive,inactive,inactive,inactive,inactive,inactive,inactive,inactive,inactive,–,–,–,–,–
CN1C(=O)[C@@H](NC(=O)c2cc3ccccc3[nH]2)N=C(c2ccccc2)c2ccccc21,inactive,inactive,inactive,inactive,–,inactive,inactive,inactive,inactive,inactive,inactive,inactive,inactive,inactive,inactive,inactive,inactive,–,–,–
CNC(=O)/C=C(\C)OP(=O)(OC)OC,inactive,inactive,inactive,–,inactive,inactive,inactive,inactive,–,inactive,inactive,inactive,inactive,inactive,inactive,inactive,–,inactive,inactive,–
Fc1ccc(C(OCCN2CCN(CCCc3ccccc3)CC2)c2ccc(F)cc2)cc1,23.9 µM (active),inactive,23.9 µM (active),–,23.9 µM (active),16.9 µM (active),21.3 µM (active),inactive,23.9 µM (active),29.8 µM (active),23.7 µM (active),inactive,18.8 µM (active),21.1 µM (active),inactive,9.52 µM (active),inactive,23.7 µM (active),inactive,–
Oc1cc(Cl)cc(Cl)c1,49.5 µM (active),inactive,inactive,inactive,inactive,–,–,inactive,–,inactive,inactive,inactive,inactive,inactive,inactive,–,–,inactive,inactive,–
CSC1=N[C@@](C)(c2ccccc2)C(=O)N1Nc1ccccc1,inactive,inactive,inactive,inactive,inactive,inactive,inactive,inactive,inactive,–,27.3 µM (active),inactive,inactive,inactive,inactive,–,–,–,inactive,–
CC(=O)[O-].CC(=O)[O-].CC(=O)[O-].[Cr+3],inactive,inactive,inactive,–,inactive,inactive,inactive,inactive,inactive,inactive,inactive,inactive,inactive,–,inactive,inactive,–,–,inactive,–
CO/N=C(/C1=NOCCO1)c1ccccc1Oc1ncnc(Oc2ccccc2Cl)c1F,inactive,inactive,inactive,inactive,–,inactive,inactive,inactive,inactive,–,17.2 µM (active),inactive,inactive,inactive,inactive,inactive,–,–,inactive,–
COC(=O)c1cc(Oc2ccc(Cl)cc2Cl)ccc1[N+](=O)[O-],inactive,inactive,inactive,inactive,inactive,–,inactive,inactive,inactive,inactive,inactive,inactive,inactive,inactive,inactive,–,–,–,inactive,–
CCCCCCCc1ccc(O)cc1,43.6 µM (active),inactive,21.9 µM (active),–,inactive,6.17 µM (active),43.6 µM (active),inactive,24.5 µM (active),inactive,inactive,inactive,inactive,–,inactive,12.3 µM (active),–,inactive,–,–
CC(=O)O.CC(=O)O.CC(=O)O.CC(=O)O.CC(=O)O.CC(=O)O.CC(=O)O.O.O.[Cr].[Cr].[Cr],inactive,inactive,inactive,–,inactive,inactive,inactive,inactive,inactive,inactive,inactive,inactive,inactive,inactive,inactive,inactive,–,–,–,–
CC(=O)[O][Pb]([c]1ccccc1)([c]1ccccc1)[c]1ccccc1,3.09 µM (active),inactive,0.871 µM (active),11 µM (active),1.55 µM (active),3.47 µM (active),4.9 µM (active),–,–,21.7 µM (active),6.11 µM (active),61.1 µM (active),0.486 µM (active),0.77 µM (active),inactive,–,–,inactive,–,–
Brc1ccc(Oc2ccc(Br)cc2Br)c(Br)c1,inactive,inactive,inactive,–,inactive,–,inactive,inactive,inactive,inactive,inactive,inactive,inactive,inactive,inactive,49 µM (active),–,inactive,–,–
NC1CCC(CC2CCC(N)CC2)CC1 (centres undefined),inactive,inactive,inactive,inactive,inactive,inactive,inactive,inactive,inactive,–,–,inactive,–,–,inactive,–,–,inactive,–,–
CC1CCCC1,inactive,inactive,inactive,inactive,inactive,inactive,inactive,inactive,inactive,inactive,inactive,inactive,inactive,inactive,inactive,–,–,–,–,–
CN(C)C(=S)SSC(=S)N(C)C,4.83 µM (active) and 1.23 µM (active) and 213 nM (active),inactive,309 nM (active) and 134 nM (active),–,48.3 µM (active) and 1.74 µM (active) and 2.68 µM (active),43 µM (active) and 27.5 µM (active),43 µM (active) and 38.9 µM (active),inactive,–,676 nM (active) and 6.86 µM (active) and 266 nM (active),214 nM (active) and 217 nM (active),inactive,427 nM (active) and 545 nM (active) and 422 nM (active),191 nM (active) and 611 nM (active) and 1.19 µM (active),inactive,272 nM (active) and 195 nM (active) and 21.3 µM (active),inactive,191 nM (active) and 273 nM (active) and 237 nM (active),inactive,–
CCCCC/C=C\C/C=C\C/C=C\C/C=C\CCCC(=O)NCC(=O)O,inactive,inactive,inactive,–,inactive,inactive,inactive,inactive,–,inactive,inactive,inactive,inactive,inactive,inactive,inactive,–,inactive,inactive,0.136% [at 3.15 µM]
